PubChem BioAssay AID881 (National Center for Advancing Translational Sciences (NCATS), 2007)
Where “and” joins values, the source holds several entries; their conditions need not be identical. Equal entries are not always repeated. The campaign covered roughly 110,000 compounds. About 610 (0.55%) were called active. Not shown: some 3% with an inconclusive outcome. Calls come from the whole dose curve; as a rule, active = well fitted inhibition curve with a large enough effect; inconclusive = small, poorly fitted or top-dose-only effect; inactive = no such curve, though single readings can be large or run the other way. The list comes from a sample in which actives are over-represented; it also holds similar structures and randomly drawn compounds. Where a call stands in place of a potency, no number is given.

The compounds below were run against Polyunsaturated fatty acid lipoxygenase ALOX15B (Homo sapiens) (UniProt O15296) (assay: qHTS Assay for Inhibitors of 15-hLO-2 (15-human lipoxygenase 2)). Settings: purified 15hLO-2, xylenol orange hydroperoxide absorbance; series mostly up to 57.1 µM.
Sequence of Polyunsaturated fatty acid lipoxygenase ALOX15B (Homo sapiens) (O15296 whole entry, looked up): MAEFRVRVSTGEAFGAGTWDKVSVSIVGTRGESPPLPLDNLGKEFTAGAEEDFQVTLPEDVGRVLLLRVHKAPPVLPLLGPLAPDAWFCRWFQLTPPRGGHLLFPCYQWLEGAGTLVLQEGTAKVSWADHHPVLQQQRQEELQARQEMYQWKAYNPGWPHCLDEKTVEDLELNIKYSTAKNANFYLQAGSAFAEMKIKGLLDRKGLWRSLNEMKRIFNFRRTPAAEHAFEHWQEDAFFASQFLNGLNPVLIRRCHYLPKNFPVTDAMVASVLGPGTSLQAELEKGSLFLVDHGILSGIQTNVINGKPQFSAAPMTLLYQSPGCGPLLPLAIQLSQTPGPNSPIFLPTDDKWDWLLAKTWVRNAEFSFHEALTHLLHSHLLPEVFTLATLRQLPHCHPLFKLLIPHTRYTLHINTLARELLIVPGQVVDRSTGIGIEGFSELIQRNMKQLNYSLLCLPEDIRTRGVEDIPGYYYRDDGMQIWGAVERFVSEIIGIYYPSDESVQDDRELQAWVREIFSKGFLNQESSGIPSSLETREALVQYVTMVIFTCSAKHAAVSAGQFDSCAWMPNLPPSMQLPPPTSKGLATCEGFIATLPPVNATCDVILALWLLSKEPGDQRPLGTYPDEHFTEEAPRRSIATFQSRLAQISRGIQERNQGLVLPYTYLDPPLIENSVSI
Excerpt: Assay Overview: NIH Molecular Libraries Screening Centers Network [MLSCN] NIH Chemical Genomics Center [NCGC] MLSCN Grant: MH081283-01A1 PI Name: Holman, T.R., University of California, Santa Cruz Human lipoxygenase 15hLO-2 is a member of the closely related lipoxygenase family of enzymes which catalyze the site-specific oxidation of arachidonic acid to various hormone precursor molecules and as such is a candidate for drug development in a variety of disease areas, such as cancer and inflammation. Inhibition of 15hLO-2 activity was screened by utilizing arachidonic acid as a substrate. The extent of hydroperoxide product formation was measured by a secondary chromogenic reaction in which xylenol orange (XO, Sigma-Aldrich, cat. number 39,818-7) reacts with the ferric ions produced from the reaction between the hydroperoxide and ferrous ions. The Fe(III)-XO complex is characterized with red-shifted absorbance at 560 nm. A purified preparation of human 15hLO-2 was supplied by Professor Ted Holman, University of California, Santa Cruz.
Assay Protocol: Buffer: 25 mM Hepes pH 7.5, 0.01% Triton X-100. Reagents/Controls: Buffer in columns 3 and 4 as negative control (no enzyme). Substrate solution: 45 uM arachidonic acid (Sigma-Aldrich, St. Louis, MO) final concentration dispensed throughout the plate. Enzyme: 50 nM 15hLO-2 final concentration in columns 1, 2, 5-48. Column 1 is neutral (100% activity). Column 2 contained pin-transferred titration of NDGA (nordihidroguaiaretic acid, Sigma-Aldrich, N 5023, top concentration 10 mM in DMSO, then 1:2 dilution in duplicate). (Dilution factor: 23 nL into 4 uL.) Chromogenic detection reagent (divalent iron/xylenol orange, Fe-XO): 200 uM xylenol orange plus 300 uM ferrous ammonium sulfate prepared freshly in 50 mM sulfuric acid. Assay Steps: Three uL of enzyme were dispensed to 1536-well Greiner black clear bottom plates. Compounds and controls (23 nL) were transferred via Kalypsys PinTool. The plates were incubated for 15 min at room temperature, and then 1 uL of substrate solution was added to start the reaction. After room temperature incubation for 90 minutes, 4 uL of Fe-XO solution was added to each well followed by a short spin (1000 rpm, 15 sec) and the plates were then incubated for 30 min. The absorbance at 405 and 573 nm were measured using ViewLux (Perkin-Elmer) High-throughput CCD imager and absorbance protocol settings. The 573-to-405 absorbance ratio was used to compute reaction progress.
Note: nearly all actives have a fitted effect of over 60% in size.
Potency is the fitted concentration of half-maximal effect.

Row | SMILES | activity change, negative = inhibition | Potency
1 | CC(C)C(=O)OCC(=O)Nc1ccc2c(c1)CCC2 | inactive | –
2 | Cc1cc(N/C=C\C(=O)c2ccc(Cl)c(Cl)c2)no1 | inactive | –
3 | CCOC(=O)C1=C(C)c2ccccc2OC1C(=O)OCC (stereo not given) | -11.3% [at 0.0915 µM] (inactive) | –
4 | Cc1ccc(/C=N/NC(=O)Cn2nc(C)c(Br)c2C)o1 | inactive | –
5 | Cc1ccc(-n2c(SCC(=O)NCc3ccc4c(c3)OCO4)nnc2-c2cccnc2)c(C)c1 | inactive | –
6 | COC(=O)c1cc(NC(=O)CC2C(=O)NCCN2C(=O)c2ccc(F)cc2)cc(C(=O)OC)c1 (stereo not given) | inactive | –
7 | CC(=O)N1C(=O)C2(Nc3ccccc3N2)c2ccccc21 | inactive | –
8 | C=CCN(N=Nc1cccc([N+](=O)[O-])c1)c1cccc([N+](=O)[O-])c1 | inactive | –
9 | Cc1ccc(C(=O)OC2=CC(=O)CC(C)(C)C2)cc1 | -18% [at 11.4 µM] (inactive) | –
10 | Cc1ccc(NC2(C#N)C(=O)Nc3ccccc32)cc1 (stereo not given) | inactive | –
11 | FC(F)(F)c1cnc(Oc2ccccc2-c2nnc(-c3ccc(Cl)cc3)o2)c(Cl)c1 | inactive | –
12 | C=C(C)CSc1nnc(-c2ccc(C)cc2)n1N | inactive | –
13 | O=[N+]([O-])c1cccc(-c2nnc3c4ccccc4c4ccccc4n23)c1 | inactive | –
14 | C=CC1(C)CC(=O)C2(O)C(C)(O1)C(OC(C)=O)C(O)C1C(C)(C)CCC(O)C12C (stereo not given) | 1.16% [at 0.0915 µM] (inactive) | –
15 | C=CCC1CCC(=O)N2CCCC12 (stereo not given) | -5.32% [at 0.0915 µM] (inactive) | –
16 | Cc1ccccc1NC(=S)Nc1cccc([N+](=O)[O-])c1 | inactive | –
17 | NNc1nnc(NN)c2ccccc12 | 35% [at 0.0915 µM] (inactive) | –
18 | COc1ccc(C(=O)Nc2ccc(S(=O)(=O)NC(C)C)cc2)cc1 | inactive | –
19 | CC(C)c1ccc(N2CCN(C(=O)c3ccccc3NC(=O)/C=C(\C(=O)O)c3ccccc3)CC2)cc1 | inactive | –
20 | COc1ccc(N2CCN(C(=O)CNC(=O)c3ccc(C(C)(C)C)cc3)CC2)cc1 | inactive | –
21 | Cc1c(O)c(Br)c(C)c(O)c1Br (tested in a mixture with another compound) | – | 2 µM (active)
22 | Cc1nc2ccccc2c(=O)n1CCCn1ccnc1 | 9.49% [at 11.4 µM] (inactive) | –
23 | CCCCCCCCCCCCCCCCO | 14.3% [at 0.0915 µM] (inactive) | –
24 | CCN1CCN(C(=O)/C=C\C(=O)O)CC1 | inactive | –
25 | CC(=O)c1cccc(NC(=O)C2CCCN2S(=O)(=O)c2cccc3nsnc23)c1 (stereo not given) | inactive | –

Row | SMILES | activity change, negative = inhibition | Potency
26 | COc1ccc(-c2c(C)cc3oc(=O)cc(-c4ccccc4)c3c2C)cc1OC | -3.53% [at 0.0915 µM] (inactive) | –
27 | CCOC(=O)C1C/C(=C\C(C)=O)c2cccc(C(F)(F)F)c2O1 (stereo not given) | 4.83% [at 0.0915 µM] (inactive) | –
28 | O=C(Nc1ccc(Sc2ccc(Br)cc2)cc1)c1ccco1 | inactive | –
29 | C=CC(=O)c1ccc2ccccc2c1 | – | 2 µM (active)
30 | COc1ccc(C(=O)CN(C(=O)c2ccc(Cl)cc2)N2C(=O)c3ccccc3C2=O)cc1 | inactive | –
31 | CC(C)NS(=O)(=O)c1ccc(NC(=O)C2CCCCC2)cc1 | inactive | –
32 | COc1ccc(OC)c(Nc2nc(-c3ccc(O)c(O)c3)cs2)c1 | – | 12.6 µM (active)
33 | CCOC(=O)c1cnc(SC)nc1Sc1ccc(Cl)cc1Cl | inactive | –
34 | COc1ccc(CN2CN(C(C)C)CSC2=S)cc1 | – | 5.01 µM (active)
35 | Cc1ccccc1-c1ccc(C(=O)O)s1 | -3.34% [at 0.0915 µM] (inactive) | –
36 | Cc1ccnc(-n2sc3ccccc3c2=O)n1 | – | 7.94 µM (active)
37 | C=CCSc1nc(Cc2ccc(Cl)cc2)nc2ccccc12 | inactive | –
38 | Cc1cccc([C@H]2[C@@H]3C=CC[C@@H](C)[C@@H]3C(=O)N2Cc2ccccc2)c1 | -6.63% [at 0.0915 µM] (inactive) | –
39 | O=C(NCc1ccc2c(c1)OCO2)C12CC3CC(CC(C3)C1)C2 | inactive | –
40 | Cc1nnc(SCC(=O)NC(=O)NC2CCCC2)n1N | inactive | –
41 | COc1cccc2c1OCC(C(=O)NCc1ccc(Cl)cc1Cl)=C2 | inactive | –
42 | Cn1ccs/c1=N\S(=O)(=O)c1ccc(C(C)(C)C)cc1 | inactive | –
43 | Cc1ccc(-c2cccc([C@H]3[C@@H]4C=CC[C@@H](C)[C@@H]4C(=O)N3Cc3ccccc3)c2)cc1 | 17.8% [at 0.0915 µM] (inactive) | –
44 | Oc1cc2c(cc1O)CN(C(=S)NCCc1ccc(Cl)cc1)CCC2 | – | 12.6 µM (active)
45 | O=C(O)CSCc1ccc(C(=O)O)o1 | inactive | –
46 | CCOc1ccc(N=Cc2c(O)n(-c3cccc(C)n3)c(=O)c3ccccc23)cc1 | inactive | –
47 | CC(C)NC(=O)C(=O)NCCN1CCN(S(=O)(=O)c2ccc(Cl)cc2)CC1 | inactive | –
48 | O=C(Oc1ccccc1)Oc1ccc2c(c1)oc(=O)c1ccccc12 | inactive | –
49 | Cc1cccc(-c2cc(=O)c3cc(C)ccc3o2)c1 | inactive | –
50 | N#C/C(=C\c1ccccc1)c1n[nH]c(Cn2cncn2)n1 | inactive | –

Row | SMILES | activity change, negative = inhibition | Potency
51 | CC(=O)N1CCN(c2ccc(NCc3ccc(C(C)C)cc3)cc2)CC1 | – | 12.6 µM (active)
52 | COc1cc(/C=N/O)cc(Br)c1OCc1cccc(Cl)c1 | inactive | –
53 | CN(C)c1ccc(CNC2C3CC4CC(C3)CC2C4)cc1 (stereo not given) | inactive | –
54 | CN(C(=O)CSc1nc(C2CC2)nc2ccccc12)c1nc(-c2ccccc2)cs1 | inactive | –
55 | O=c1[nH]c(-c2ccccc2)c(-c2ccccc2)[nH]1 | inactive | –
56 | CCOC(=O)c1c(NC(C)=O)sc2c(O)c(Br)ccc12 | inactive | –
57 | N#Cc1ccc(Oc2cc(C(F)(F)F)nc(-c3ccccn3)n2)cc1 | inactive | –
58 | COCc1cc(C(C)=O)ccc1OC | inactive | –
59 | O=C(CCc1ccc(S(=O)(=O)N2CCOCC2)cc1)Nc1ccc2ccccc2c1 | inactive | –
60 | CSCc1cc(N(C)C)nc(SCc2ccc(Cl)cc2Cl)n1 | inactive | –
61 | CC1CCCCC1NC(=O)C1CCCN1S(=O)(=O)c1cccc2nsnc12 (stereo not given) | inactive | –
62 | Cc1nnc(NC(=O)CCCOc2ccccc2)s1 | inactive | –
63 | CC(C)Nc1ncnc2c1nnn2Cc1ccccc1 | inactive | –
64 | O=C1OCCN1C(=O)[C@H]1[C@H](c2ccccc2)C(c2ccc(F)cc2)=NN1c1ccccc1 | -26.1% [at 0.0915 µM] (inactive) | –
65 | CC1=C(C/C=C(\C)CCCC(C)CCCC(C)CCCC(C)C)C(=O)c2ccccc2C1=O (stereo not given) | -19.6% [at 0.0915 µM] (inactive) | –
66 | O=C(c1cccc(F)c1)N1CCN(c2ccc([N+](=O)[O-])c(N3CCCCC3)c2)CC1 | inactive | –
67 | Cc1cccc(N2C(=O)c3cccnc3C2=O)c1 | inactive | –
68 | Cc1ccccc1OCC(=O)NCC(=O)OCC(=O)c1ccc2ccccc2c1 | inactive | –
69 | COc1cccc(-c2cc(=O)c3cc(NC(=O)c4ccc(C)cc4)ccc3[nH]2)c1 | -28.3% [at 0.0915 µM] (inactive) | –
70 | CCc1c(O)nc(SCC(=O)Nc2ccccc2)n(C(C)CC)c1=O (stereo not given) | inactive | –
71 | COc1ccc(C)cc1N(C)C(=O)c1coc(=O)c2ccccc12 | inactive | –
72 | CCCn1c(C(Cc2ccccc2)NC(=O)COC)nc2ccccc21 (stereo not given) | inactive | –
73 | CCOC(=O)c1c(NC(=O)CCl)sc(C(=O)N(CC)CC)c1C | inactive | –
74 | CCCCOC(=O)Nc1sc2nc(C)cc(C)c2c1-n1cccc1 | inactive | –
75 | COCC(C)NC(=O)c1ccc(-n2nc(C(F)(F)F)cc2-c2cccs2)cc1 (stereo not given) | inactive | –

Row | SMILES | activity change, negative = inhibition | Potency
76 | CNC(=O)c1nnc(Cc2ccc(Cl)cc2)o1 | inactive | –
77 | O=c1onc(-c2cccs2)n1Cc1ccccc1 | inactive | –
78 | Cc1cccc(-n2ncc(C#N)c2-n2cccc2)c1 | inactive | –
79 | CC1CCc2c(c3ccccc3[nH]c2=O)O1 (stereo not given) | inactive | –
80 | Cc1c(Br)cc(C(=O)N2CCCCCC2)c(C)c1C | inactive | –
81 | O=C(CN1C(=O)C2C3C=CC(C3)C2C1=O)Nc1nc(-c2ccccn2)cs1 (stereo not given) | inactive | –
82 | Brc1ccc(C2=NCCC(c3ccccc3)O2)cc1 (stereo not given) | 18.5% [at 0.0915 µM] (inactive) | –
83 | O=C(c1ccccc1)N1CCN(c2ccc([N+](=O)[O-])c(NCc3ccco3)c2)CC1 | inactive | –
84 | Cc1ccc(NC(=O)Cn2nc(C)c3ccccc3c2=O)c(C)c1 | inactive | –
85 | O=C1CCC[C@@H]2CC(N3CCCCC3)C[C@@H]3CCN1[C@H]23 (stereo not given in full) | -0.97% [at 0.0915 µM] (inactive) | –
86 | COc1ccc(Nc2cc(=O)oc3ccccc23)cc1 | inactive | –
87 | COc1ccc(-c2nnc(SC(=O)N3c4ccccc4Sc4ccccc43)o2)cc1 | – | 10 µM (active)
88 | COc1ccc(-c2c(C)cc3oc(=O)cc(-c4ccccc4)c3c2C)cc1F | -14% [at 0.0915 µM] (inactive) | –
89 | CC[C@@H]1Cc2cc(O)ccc2C2=C1c1ccc(O)cc1C[C@H]2CC | – | 7.94 µM (active) and 3.55 µM (active)
90 | COc1cc(/C=N/O)cc(Br)c1OS(=O)(=O)c1ccc(C)cc1 | inactive | –
91 | O=C(COc1ccc(Br)cc1F)NC1CCN(Cc2ccccc2)CC1 | inactive | –
92 | C[C@@H]1C(c2ccc(F)cc2)=NN(c2ccc(Br)cc2)[C@H]1C(=O)N1CCOC1=O | -11.1% [at 0.0915 µM] (inactive) | –
93 | Cc1nc(NC2=NC(C(=O)Nc3ccc(Cl)cc3)CC(=O)N2)nc2ccccc12 (stereo not given) | inactive | –
94 | CCC(C)N1C(=O)S/C(=C/c2ccc(Sc3nc4ccccc4[nH]3)o2)C1=O (stereo not given) | inactive | –
95 | C#C[C@]1(O)CC[C@H]2[C@@H]3CCC4=CC(=O)CC[C@@H]4[C@H]3CC[C@@]21CC | -11.5% [at 0.0915 µM] (inactive) | –
96 | O=C(Nc1cc(C(F)(F)F)ccc1Cl)c1cc2nc3c(c(C(F)(F)F)n2n1)CCCC3 | inactive | –
97 | CCOC(=O)C1=C(C(=O)OCC)C(C(=O)OCC)N(S(=O)(=O)C(F)(F)F)c2ccccc21 (stereo not given) | 7.83% [at 0.0915 µM] (inactive) | –
98 | Oc1c(Cl)cc(Cl)c(Cl)c1Cc1c(O)c(Cl)cc(Cl)c1Cl | – | 10 µM (active)
99 | Cc1cc2cc(CNC(=O)c3cccs3)ccc2[nH]1 | inactive | –
100 | CN=C1SC(CC(=O)Nc2ccc(C(=O)O)cc2)C(=O)N1C (stereo not given) | inactive | –
